For 60 molecules, Potency results are on record in ChEMBL document CHEMBL1201862, “PubChem BioAssay data set” (2004).

In all, about 400,000 compounds went through this assay and about 1,900 (0.47%) were called active. Not shown: some 14% with an inconclusive outcome. The rule behind the calls is not given here. The full list was thinned out, with actives kept by preference.

For this experiment, the target named is Ataxin-2 (Homo sapiens) (UniProt Q99700). Nature of the experiment: qHTS for Inhibitors of ATXN expression. In kind it is functional. On the technique in general: In qHTS, concentration-response curves come from the screen itself.
Ataxin-2 (Homo sapiens), sequence (Q99700 whole entry): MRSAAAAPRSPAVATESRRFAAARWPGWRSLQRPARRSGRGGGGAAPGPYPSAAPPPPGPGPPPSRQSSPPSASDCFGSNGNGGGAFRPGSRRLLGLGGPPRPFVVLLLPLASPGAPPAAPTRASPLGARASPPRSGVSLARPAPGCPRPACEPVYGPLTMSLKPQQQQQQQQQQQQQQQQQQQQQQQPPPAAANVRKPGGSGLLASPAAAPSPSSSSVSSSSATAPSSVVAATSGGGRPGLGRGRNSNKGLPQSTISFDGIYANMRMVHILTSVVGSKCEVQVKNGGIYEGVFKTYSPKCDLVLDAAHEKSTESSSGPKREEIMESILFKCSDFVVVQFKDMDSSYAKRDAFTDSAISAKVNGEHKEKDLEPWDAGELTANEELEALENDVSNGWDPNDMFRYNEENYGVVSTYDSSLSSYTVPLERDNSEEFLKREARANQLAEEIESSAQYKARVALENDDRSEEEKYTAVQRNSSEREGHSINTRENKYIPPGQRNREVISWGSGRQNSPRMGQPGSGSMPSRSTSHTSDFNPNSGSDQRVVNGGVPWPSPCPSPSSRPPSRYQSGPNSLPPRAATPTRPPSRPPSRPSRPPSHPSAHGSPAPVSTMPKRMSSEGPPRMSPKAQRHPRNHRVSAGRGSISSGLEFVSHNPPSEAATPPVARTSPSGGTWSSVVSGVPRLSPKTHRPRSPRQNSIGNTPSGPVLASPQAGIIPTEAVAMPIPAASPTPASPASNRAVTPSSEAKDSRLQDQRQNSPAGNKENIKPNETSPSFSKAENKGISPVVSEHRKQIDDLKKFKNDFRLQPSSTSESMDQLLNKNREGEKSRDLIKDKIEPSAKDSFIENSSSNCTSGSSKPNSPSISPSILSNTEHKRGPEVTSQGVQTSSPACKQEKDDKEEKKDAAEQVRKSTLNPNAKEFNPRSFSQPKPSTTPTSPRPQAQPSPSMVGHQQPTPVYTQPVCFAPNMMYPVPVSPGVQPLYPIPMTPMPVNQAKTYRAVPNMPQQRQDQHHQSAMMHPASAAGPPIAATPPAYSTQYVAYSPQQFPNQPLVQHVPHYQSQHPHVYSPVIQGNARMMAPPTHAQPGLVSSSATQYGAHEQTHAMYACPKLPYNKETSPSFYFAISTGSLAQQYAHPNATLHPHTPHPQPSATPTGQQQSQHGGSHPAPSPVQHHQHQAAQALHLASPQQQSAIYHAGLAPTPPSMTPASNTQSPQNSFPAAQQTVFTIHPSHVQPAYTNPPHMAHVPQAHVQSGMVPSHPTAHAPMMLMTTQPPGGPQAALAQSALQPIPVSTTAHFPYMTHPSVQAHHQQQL
For the molecule `CC[n+]1c(C=CN(C)c2ccccc2)sc2ccc(Cl)cc21`, the Potency is 17.8 µM (active).

Turning to `O=C(c1ccc(C(F)(F)F)cc1)C1CCCN(Cc2ccncc2)C1` (stereo not given), the Potency result is “inactive”. As to `CC(C)OCCCNC(=O)c1c(N)n(CC2CCCO2)c2nc3ccccc3nc12` (stereo not given), the Potency entry is “inactive”. Regarding `COc1ccc(N2C(=O)NC(=O)/C(=C\c3c[nH]c4ccccc34)C2=O)cc1`, the Potency entry is “inactive”. In the case of `CCC(C)NC(=O)c1c(N)n(CCCOC)c2nc3ccccc3nc12` (stereo not given) it was “inactive”; in that of `CC(C)(C)n1nnnc1C(c1cccc2ccccc12)N1CCC2(CC1)C(=O)NCN2c1ccccc1` (stereo not given), 39.8 µM (active); in that of `COCCNC(=O)c1c(NC(=O)c2ccc(Br)o2)n(Cc2ccccc2)c2nc3ccccc3nc12`, “inactive”.

In the case of `CCCCCCCCN1C(=O)[C@H](CC(=O)NCCc2ccccc2OC)C[C@@]2(C(=O)OC)CCCCC=C12`, the Potency was 25.1 µM (active). Turning to `CCCCCC[C@H]1C(=O)O[C@H](C)[C@H](NC(=O)c2cccc(NC=O)c2O)C(=O)O[C@@H](C)[C@H]1OC(=O)CC(C)C`, the Potency entry was “inactive”.

For the molecule `N#CC1=C(N)Oc2c(c(=O)oc3ccccc23)C1c1ccc([N+](=O)[O-])o1` (stereo not given), the Potency entry is “inactive”.

Consider `C=CCn1c(=O)/c(=C\c2ccccn2)s/c1=C(/C#N)C(=O)NCC1CCCO1` (stereo not given), for which the Potency result is “inactive”. In the case of `Cc1cc(C)cc(N2C(=O)NC(=O)/C(=C\c3cc(C)n(C)c3C)C2=O)c1` it was “inactive”; in that of `CCOC(=O)[C@]12Cc3ccccc3[C@H]1N(C(C)C)C(=O)c1ccccc12`, 22.4 µM (active). `Cc1ccnc(NS(=O)(=O)c2ccc(NC=C3C(=O)N(C)C(=O)N(C)C3=O)cc2)n1`: the Potency entry was “inactive”. Turning to `Brc1cccc(CNCCc2ccc3c(c2)OCO3)c1`, the Potency entry is “inactive”. Regarding `O=C1NC(=O)C(=CNc2cc(F)cc(F)c2)C(=O)N1`, the Potency result is “inactive”. In the case of `O=C1NC(=O)N(Cc2ccccc2)C(=O)/C1=C/NNC(=O)c1ccncc1` it was “inactive”. For the molecule `CC(Cc1ccccc1)NC(=O)CCCCC(=O)NC(C)Cc1ccccc1` (stereo not given), the Potency result is “inactive”. In the case of `O=C1NCN(c2ccccc2)C12CCN(C(c1cc3ccccc3o1)c1nnnn1Cc1ccccc1)CC2` (stereo not given) it was 39.8 µM (active).

In the case of `Cc1sc2ncnc(N3CCC(C(=O)Nc4ccc(C#N)c(Cl)c4)CC3)c2c1C`, the Potency was 39.8 µM (active). On to `CC(=O)C12CC(C)=C(C)CC1CC1C3CCC4=CC(=O)CCC4(C)C3CCC12C` (stereo not given), for which the Potency result is “inactive”. With `CCCCCn1c(=O)c(C(=O)Nc2ccccc2Cl)c(O)c2ccccc21`, the Potency result was “inactive”. In the case of `N#Cc1cccc(NC(=O)CSc2nc3c(cc2C#N)N2CCC3CC2)c1` it was “inactive”; in that of `CC(C)c1ccc(N2C(=O)NC(=O)/C(=C/C=C/c3ccco3)C2=O)cc1`, 39.8 µM (active). In the case of `COc1cccc(-n2c(/C=C/c3ccc(O)c(O)c3)nc3ccccc3c2=O)c1` it was “inactive”; in that of `COc1ccc(C[C@@H]2NC[C@H](O)[C@@H]2OC(C)=O)cc1`, 0.0891 µM (active); in that of `CCc1nc2ccc(N3CCN(C)CC3)cc2nc1CC`, “inactive”. Regarding `CCCN=C1C(=O)C2=C(C(O)=C1C)N1CC3NC3[C@@]1(OC)C2COC(N)=O` (stereo not given in full), the Potency entry is “inactive”. As for `CN1CC[C@@]2(C)c3cc(O)ccc3N(C)C12` (stereo not given in full), the Potency is 28.2 µM (active). In the case of `O=C1NC(=O)N(CCc2ccc(F)cc2)C(=O)/C1=C/NNC(=O)c1ccncc1` it was “inactive”; in that of `NP(=O)(Oc1ccc(Cl)cc1)Oc1ccc(Cl)cc1`, “inactive”.

For `O=C(c1ccccc1)C(CN1CCCC1)c1ccccc1` (stereo not given), the Potency is 25.1 µM (active). To `CCOC(=O)[C@]12Cc3c(cc(OC)c(OC)c3OC)[C@H]1N(C)C(=O)c1cc(OC)ccc12` belongs 11.2 µM (active); to `Oc1nc2ccccc2n1C1CCN(C(c2ccccc2OC(F)(F)F)c2nnnn2-c2ccc3c(c2)OCCO3)CC1` (stereo not given), 39.8 µM (active); to `Nc1c2c(nc3ccccc13)CCN(Cc1ccccc1)C2`, “inactive”. In the case of `COCCCn1c(N)c(C(=O)OC(C)COC)c2nc3ccccc3nc21` (stereo not given) it was “inactive”.

With `Cn1c(=O)c2c(nc(NN/C=C3/C(=O)NC(=S)N(C4CCCCC4)C3=O)n2C)n(C)c1=O`, the Potency entry is “inactive”. As for `Oc1nc2ccccc2n1C1CCN(C(c2ccccc2)c2nnnn2-c2ccc3c(c2)OCCO3)CC1` (stereo not given), the Potency was 14.1 µM (active). To `CCOc1ccc(N/C=C2/C(=O)NC(=S)N(Cc3ccccc3)C2=O)cc1` belongs “inactive”; to `CCOc1ccc2nc(NN=C3C(=O)NC(=S)NC3=O)sc2c1`, 15 µM (active). As to `CN1C(=O)C(=CNCCN2CCOCC2)C(=O)N(C)C1=S`, the Potency result is “inactive”. For the molecule `Cc1ccc(C)c(S(=O)(=O)Nc2ccc3c(c2)CCCN3C(=O)c2cccs2)c1`, the Potency was 39.8 µM (active). As to `Cc1ccc(-c2cc(-c3ccc(C)cc3)[n+](-c3ccccc3)c(-c3ccc(C)cc3)c2)cc1`, the Potency is 17.8 µM (active).

Consider `N=C(N)N/N=C/c1ccc(N(c2ccccc2)c2ccccc2)cc1`, for which the Potency result is “inactive”. On to `O=C1NC(=O)C(=Cc2ccc(-c3ccccc3[N+](=O)[O-])o2)C(=O)N1`, for which the Potency result is “inactive”. In the case of `COc1ccc(Br)cc1CNCCc1cccc(Cl)c1` it was “inactive”.

Turning to `C[n+]1c2cc(N)ccc2cc2ccc(N)cc21`, the Potency entry was “inactive”. For `CCC1(O)C(=O)OCc2c1cc1n(c2=O)Cc2cc3cc(O)ccc3nc2-1` (stereo not given), the Potency entry is “inactive”.

As for `COc1cccc(-c2nc3cc4c(cc3cc2CN(C(=O)c2cccs2)C2CC2)CCC4)c1OC`, the Potency was 35.5 µM (active). For the molecule `CCCN1CCc2cccc3c2[C@H]1Cc1ccc(O)c(O)c1-3`, the Potency was 35.5 µM (active).

Turning to `O=C1NC(=S)N(c2ccc(F)cc2)C(=O)/C1=C\c1ccoc1`, the Potency result is “inactive”. For `COc1ccc(-c2nc(CN3C(=O)CN=C(c4ccccc4)c4cc(Cl)ccc43)c(C)o2)cc1`, the Potency was 35.5 µM (active). To `O=C(NCCc1ccccc1)[C@@H]1CC=C[C@@H]2CCN(Cc3ccc(Cl)c(Cl)c3)C(=O)[C@@H]21` belongs 25.1 µM (active); to `Nc1ccc2ccc3cccc[n+]3c2c1`, “inactive”; to `O=c1[nH]c2ccccc2n1C1CCN(CCCC(c2ccc(F)cc2)c2ccc(F)cc2)CC1`, 31.6 µM (active). To `CCC1C(=O)OCC1Cc1cncn1C` (stereo not given) belongs “inactive”; to `O=C(CCN1CCN(c2ccccc2)CC1)c1ccc(Br)cc1`, 39.8 µM (active); to `CN(C)c1ccc(/C=C/C=C2/C(=O)NC(=O)N(c3ccccc3)C2=O)cc1`, 15 µM (active).

`ClCCN(CCCl)c1ccc(-n2cnc3c(Cl)ncnc32)cc1`: the Potency was 35.5 µM (active). As for `O=C1NC(=O)N(CCc2ccccc2)C(=O)/C1=C(O)/C=C/c1c[nH]c2ccccc12`, the Potency entry was “inactive”.
